Laboratory results taken from PubChem BioAssay AID652015 (National Center for Advancing Translational Sciences (NCATS), 2013).
Results filed as inconclusive are left out. Activity calls are given as the source filed them. Calls come from the whole dose curve; as a rule, active = well fitted inhibition curve with a large enough effect; inconclusive = small, poorly fitted or top-dose-only effect; inactive = no such curve, though single readings can be large or run the other way.

target: Coelenterazine h 2-monooxygenase (Renilla reniformis) (UniProt P27652); experiment: qHTS Assay for Inhibitors of Sea Pansy Luciferase from the GSK Published Protein Kinase Inhibitor Set; conditions: purified Renilla luciferase, luminescence; series mostly up to 57.5 µM
Sequence (P27652 whole entry, looked up): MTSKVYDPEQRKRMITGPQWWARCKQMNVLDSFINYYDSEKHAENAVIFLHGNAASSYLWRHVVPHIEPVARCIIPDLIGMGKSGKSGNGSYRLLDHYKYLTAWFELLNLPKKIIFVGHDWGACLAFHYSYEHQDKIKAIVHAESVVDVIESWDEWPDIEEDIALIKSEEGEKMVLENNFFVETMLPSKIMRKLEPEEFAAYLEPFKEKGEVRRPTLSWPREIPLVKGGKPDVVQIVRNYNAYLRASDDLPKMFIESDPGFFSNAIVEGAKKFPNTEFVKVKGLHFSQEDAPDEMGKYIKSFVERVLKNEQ
Outline: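 Purified R. reniformis luciferase (1 nM final) with 5 uM coelenterazine h in 50 mM Tris acetate pH 7.5, 100 uM NaCl, 0.01% Tween-20, 0.05% BSA. A titration, about 60 uM to 300 pM; luminescence read after about 2 min.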

Potency, inactive:
Fc1cccc(COc2ccc(Nc3ncncc3C#Cc3ccccc3)cc2Cl)c1
Cc1ccc2c(-c3ccnc(Nc4ccc5c(c4)OCCO5)n3)c(-c3ccc(C(F)(F)F)cc3)nn2n1
NS(=O)(=O)c1ccc(Nc2cc(-c3cccc(O)c3)[nH]n2)cc1
CN(C)CCCNc1nccc(-c2c(-c3ccc(F)cc3)nn3cc(C(F)(F)F)ccc23)n1
Fc1ccc(-c2ncn(C3CCNCC3)c2-c2ccnc(Oc3cccc(F)c3)n2)cc1
COC(=O)Nc1nc2ccc(Oc3ccc(NC(=O)Nc4ccccc4)cc3)cc2[nH]1
CCN1CCC(C(=O)Nc2n[nH]c3nnc(-c4cccc(F)c4F)cc23)CC1
NC(=O)Cc1ccccc1Oc1nccc(-c2c(-c3ccc(F)cc3)ncn2C2CCNCC2)n1
O=C(Nc1n[nH]c2nc(-c3ccc(O)cc3)c(Br)cc12)C1CC1
COc1cc(C=NNc2ncnc3c2cnn3-c2ccccc2)ccc1O
c1cnn2ncc(-c3ccnc(NCCCN4CCOCC4)n3)c2c1
CCc1nn2ncccc2c1-c1ccnc(NC2CC2)n1
CC(Oc1cc(-n2cnc3ccc(OCC(O)CO)cc32)sc1C(N)=O)c1ccccc1Cl (stereo unspecified)
CS(=O)(=O)CCNCc1nc(-c2ccc3ncnc(Nc4ccc(OCc5cccc(C(F)(F)F)c5)cc4)c3c2)cs1
CC1=C(C(=O)Nc2ccc3[nH]ncc3c2)C(c2ccc3ccccc3c2)CC(=O)N1 (stereo unspecified)
O=S(=O)(CCNCc1ccc(-c2ccc3ncnc(Nc4ccc(OCc5cccc(F)c5)c(Cl)c4)c3c2)o1)c1ccccc1
